Experimental data as given in PubChem BioAssay (NCI).
Where “and” joins values, the source holds several entries; their conditions need not be identical. Identical values can stand only once. The panel holds about 83,000 compounds, 20% with a hit somewhere; the sample as a whole holds those more often.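 Cells were grown in 96-well plates and exposed to the test compound at a single concentration for 48 hours; results are reported as percent growth, with values below 10 considered active.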 Calls of active or inactive are those of the source.

How the values were obtained:
Assay in all cases: NCI-60 one-dose screen, 48 h (100 = growth as untreated, 0 = no growth, -100 = all killed)
[1] = system: SK-MEL-2 melanoma; details: 10 µM unless noted
[2] = system: EKVX NSCLC; details: 10 µM unless noted
[3] = system: SN12C renal; details: 10 µM unless noted
[4] = system: UO-31 renal; details: 10 µM unless noted
[5] = system: TK-10 renal
[6] = system: ACHN renal; details: 10 µM unless noted
[7] = system: CAKI-1 renal; details: 10 µM unless noted
[8] = system: A498 renal; details: 10 µM unless noted
[9] = system: CCRF-CEM leukemia; details: 10 µM unless noted
[10] = system: MOLT-4 leukemia; details: 10 µM unless noted
[11] = system: SR leukemia; details: 10 µM unless noted
[12] = system: RPMI-8226 leukemia; details: 10 µM unless noted
[13] = system: OVCAR-8 ovarian; details: 10 µM unless noted
[14] = system: OVCAR-5 ovarian; details: 10 µM unless noted
[15] = system: OVCAR-4 ovarian; details: 10 µM unless noted
[16] = system: SK-OV-3 ovarian; details: 10 µM unless noted
[17] = system: IGROV1 ovarian; details: 10 µM unless noted
[18] = system: OVCAR-3 ovarian; details: 10 µM unless noted
[19] = system: HS 578T breast; details: 10 µM unless noted
[20] = system: NCI/ADR-RES ovarian; details: 10 µM unless noted

Measured: growth

CC(=O)c1ccc(Br)c([N+](=O)[O-])c1
inactive: [1] 102% | [2] 104% | [3] 104% | [4] 90.7% | [5]; 10 µM unless noted 91.5% | [6] 111% | [8] 76.9% | [9] 98.1% | [10] 96.8% | [11] 94.5% | [12] 96.6% | [13] 107% | [14] 119% | [15] 114% | [16] 109% | [17] 109% | [18] 124% | [19] 90.7%
active: [7] -7.58%

COc1cnc2c(c1)C(=O)c1c-2n(CCCN2CCNCC2)c(=O)c2cc(Cl)ccc12
inactive: [1] 43.9% | [2] 29% | [3] 16.5% | [5]; 10 µM unless noted 47.5% | [7] 33.1% | [8] 13.6% | [15] 53.4% | [16] 14.5% | [17] 51.4% | [19] 66.3% | [20] 48.1%
active: [4] -59% | [6] -100% | [9] -69.4% | [10] -54.2% | [11] -48.7% | [12] -64.9% | [13] -58.9% | [14] -96.1% | [18] -90.5%

COc1cccc(N2CCN(c3ncnc4cc[nH]c34)CC2)c1
inactive: [1] 64.7% | [2] 50.1% | [3] 85.5% | [4] 65% | [5]; 10 µM unless noted 52.8% | [6] 59.6% | [7] 71.6% | [8] 41.3% | [9] 60.9% | [10] 29.6% | [11] 39.4% | [12] 35.4% | [13] 40.3% | [14] 104% | [15] 69.2% | [16] 86.5% | [17] 85.4% | [18] 70.9% | [19] 92.5%

O=C(c1ccccc1)c1cccc(C(Br)Br)c1
inactive: [1] 74.5% | [2] 107% | [3] 89.7% | [4] 74.1% | [5]; 10 µM unless noted 78.9% | [6] 91% | [7] 78.2% | [8] 77.2% | [9] 103% | [10] 81.5% | [11] 43.8% | [12] 84.4% | [13] 93.7% | [14] 125% | [15] 95.4% | [16] 94% | [17] 70.5% | [18] 97.5% | [19] 94.5%

O=C1CCCN1C(O)CCN(Cc1ccccc1)Cc1ccc(Cl)cc1 (centres undefined)
inactive: [1] 101% | [2] 101% | [3] 101% | [4] 84.9% | [5]; 10 µM unless noted 109% | [6] 108% | [7] 97.3% | [8] 109% | [9] 91.7% | [10] 89.9% | [11] 83% | [12] 98.5% | [13] 96.7% | [14] 99.2% | [15] 103% | [16] 101% | [17] 100% | [18] 108% | [19] 104% | [20] 106%

C=C1C(=O)O[C@H]2[C@H]1CC/C(COC(=O)NCc1cn(C)c3ccccc13)=C\CC[C@@]1(C)O[C@@H]21
inactive: [2] 29.6% | [8] 63.4% | [14] 23% | [15] 12% | [16] 60.2% | [19] 49.6% | [20] 19%
active: [1] -2.82% | [3] 2.93% | [4] -88.3% | [5]; 10 µM unless noted -47.8% | [6] -36.2% | [7] -18.7% | [9] -13.3% | [10] -15.4% | [11] 6.96% | [12] -29.3% | [13] 4.58% | [17] 0.634% | [18] -80.8%

ClC1(Cl)C2CCCCCCC21 (centres undefined)
inactive: [1] 93% | [2] 107% | [3] 108% | [4] 93.4% | [5]; 10 µM unless noted 92.1% | [6] 110% | [7] 98.3% | [8] 79.3% | [9] 109% | [10] 109% | [11] 108% | [12] 106% | [13] 123% | [14] 116% | [15] 109% | [16] 118% | [17] 107% | [18] 120% | [19] 91.8%

COC1(OC)C2(Cl)CCC1(Cl)C(Cl)=C2Cl
inactive: [1] 95.2% | [2] 104% | [3] 96.8% | [4] 94.6% | [5]; 10 µM unless noted 119% | [6] 109% | [7] 109% | [8] 91% | [9] 103% | [10] 105% | [11] 98.6% | [12] 103% | [13] 94.6% | [14] 105% | [15] 103% | [16] 104% | [17] 106% | [18] 112% | [19] 99.9%

O=C1/C(=C/c2ccccc2)SC(=Nc2ccccc2)N1Nc1ccccc1
active: [1] -25.2% | [3] -58.3% | [8] -33.1% | [9] 6.81% | [10] -1.49% | [11] -20.1% | [12] -37.4% | [15] 8.26% | [18] -5.68% | [20] 8.98%
inactive: [2] 18.9% | [4] 14.8% | [5]; 10 µM unless noted 31.4% | [6] 10% | [7] 17.1% | [13] 24.5% | [14] 22.3% | [16] 10.5% | [17] 22.7% | [19] 35.1%

C=C(C)[C@@H]1CC[C@]2(C(=O)O)CC[C@]3(C)[C@H](CC[C@@H]4[C@@]5(C)C[C@@H](CC#Cc6ccc(C(C)=O)s6)[C@H](O)C(C)(C)[C@@H]5CC[C@]43C)[C@@H]12
inactive: [1] 51.9% | [2] 53.2% | [3] 68% | [4] 56.6% | [5]; 10 µM unless noted 49.6% | [6] 47.9% | [7] 40.7% | [9] 44.7% | [10] 32.5% | [11] 78.3% | [12] 40% | [13] 38.4% | [14] 98% | [15] 33.6% | [16] 27.7% | [17] 89.1% | [18] 58.4% | [19] 73.1% | [20] 76.3%
active: [8] -3.73%

Cc1cc(O)c2cc3c(O)c(O)ccc3cc2c1
inactive: [1] 124% | [2] 106% | [3] 112% | [4] 102% | [5]; 10 µM 115% | [6] 106% | [7] 105% | [8] 103% | [9] 118% | [10] 105% | [11] 101% | [12] 115% | [14] 81.5% | [16] 109% | [17] 98.1% | [18] 133% | [19] 110% | [20] 109%
active: [5]; 100 µM -14.3% and -64.8%

CCCCCCCCCCCCC1CCC(=O)O1 (centres undefined)
inactive: [1] 103% | [2] 92.7% | [3] 98.9% | [4] 92.5% | [5]; 10 µM unless noted 102% | [6] 97.3% | [7] 91.6% | [8] 96.2% | [9] 105% | [10] 95.5% | [11] 93.6% | [12] 97.4% | [13] 108% | [14] 85.4% | [15] 94.1% | [16] 102% | [17] 86.7% | [18] 105% | [19] 108% | [20] 100%

CC(C)(c1ccccc1)c1cc(O)c(C(C)(C)c2ccccc2)cc1O
active: [8] 8.74% | [10] -17.8% | [12] 9.65%
inactive: [1] 10.4% | [2] 33% | [3] 22.4% | [4] 17.2% | [5]; 10 µM unless noted 36.1% | [6] 44% | [7] 31.6% | [9] 15.3% | [11] 18.5% | [13] 45.6% | [14] 78.8% | [15] 30.8% | [16] 43.1% | [17] 42.4% | [18] 38.9% | [19] 47.4% | [20] 43.7%

O=C(N/N=C/c1ccc([N+](=O)[O-])cc1)c1ccccc1Nc1ccnc(C(F)(F)F)c1
active: [8] -26.1% | [19] -27.6%
inactive: [1] 58.5% | [2] 67.5% | [3] 83.9% | [4] 67.8% | [5]; 10 µM unless noted 83.4% | [6] 82.6% | [7] 76.4% | [9] 77.9% | [10] 86.3% | [11] 99.6% | [12] 11.2% | [13] 86.8% | [14] 75.7% | [15] 61.1% | [16] 84.9% | [17] 75.3% | [18] 91.5% | [20] 71.9%

O=C(N/N=C\c1cc(Br)ccc1O)c1ccncc1
inactive: [1] 31.4% | [2] 29.6% | [3] 46.5% | [4] 23.4% | [5]; 10 µM unless noted 43.7% | [6] 27.3% | [7] 24.7% | [8] 74.1% | [11] 14.2% | [12] 36.9% | [13] 27.5% | [14] 54.8% | [15] 36.8% | [16] 38.3% | [17] 25.2% | [18] 25.1% | [19] 76.5% | [20] 12.4%
active: [9] 8.77% | [10] -10.7%
